Assay [1] relates to Human papillomavirus type 1a protein E7 (residues 44-93). The assay can be described thus: HPV1a E7 fragment binders on microarrays, primary screen, biochemical, small-molecule microarray, residues 44-93, 635 nm fluorescence (AID 1108).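 Also: E7 fragment applied at 1 µg/mL in TBST for 1 h at 4 C; score combines spot fluorescence with its signal to noise ratio.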 To be noted: small-molecule microarray binding, fluorescence 635 nm; higher = more signal.
Assay [2] is described as follows: modulators of HCV replicon luciferase signal, primary screen, HCV replication inhibitor project, Huh7 cells, luciferase reporter (AID 1109).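 Also: huh7 hepatoma cells harbouring a luciferase neomycin HCV replicon reporter; luciferase luminescence as measure of HCV replicon replication; test concentration not given here.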 To be noted: 48 h, higher = more signal. (In general: Replicon systems follow genome replication, usually without infectious particles.)
The target in assay [3] is Left-right determination factor 2 (Homo sapiens) (UniProt O00292). Briefly: LEFTY2 binders on small-molecule microarrays, primary screen, biochemical, small-molecule microarray, 635 nm fluorescence scan (AID 1110). Conditions: LEFTY2 binding, higher = more signal.
The target of assay [4] is Calmodulin-1 (Homo sapiens) (UniProt P0DP23). The assay can be described thus: CALM1 binders on microarrays, EGTA buffer, profiling panel, biochemical, small-molecule microarray, Cy5-labelled CALM1 (AID 1111).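 Also: labelled calmodulin applied in Tris saline Tween buffer holding calcium plus EGTA and DTT.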 To be noted: Cy5-CALM1 binding fluorescence, higher = more signal.
Assay [5] shares this target. Briefly: calcium-bound CALM1 binders on microarrays, profiling panel, artefact control for SMM control-protein annotation, biochemical, small-molecule microarray, Cy5-labelled CALM1, plus calcium (AID 1112).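 Also: score merges spot fluorescence with signal to noise from triplicate slides.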 To be noted: Cy5-CALM1 binding fluorescence, higher = more signal.
A short description of assay [6]: small-molecule microarray binders of probe aWnt5a, primary screen, biochemical, biotinylated probe, 635/667 nm fluorescence (AID 1113).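 Also: score merges 667 nm fluorescence intensity with signal-to-noise per printed feature.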 To be noted: higher = more signal.
The nature of assay [7]: small-molecule microarray binders of probe aShh, primary screen, biochemical, biotinylated probe, 635/667 nm fluorescence (AID 1114).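 Also: probe is biotin-labelled aShh protein from a stem cell growth factor screen; measures binding of labelled protein to compounds printed on the slide; score merges feature fluorescence at 667 nm with signal-to-noise.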 To be noted: higher = more signal.
Assay [8] is described as follows: small-molecule microarray binders of probe aNog, primary screen, biochemical, biotinylated probe, 635/667 nm fluorescence (AID 1115).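 Also: probe is biotinylated aNog protein used at 0.15 µg/mL for 1 h at 4 C; z-score combines 667 nm fluorescence of each spot with its signal to noise.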 To be noted: higher = more signal.
Assay [9] has as its target Torsin-1A-interacting protein 1 (Homo sapiens) (UniProt Q5JTV8). The assay can be described thus: LAP1 binders from COS7 cell lysate, primary screen, small-molecule microarray, 635/667 nm fluorescence (AID 1116). Conditions: COS7-hLAP1 lysate binding, 635 nm fluorescence, higher = more signal.
Assay [10] has as its target Alpha-bungarotoxin (Bungarus multicinctus) (UniProt P60615). Briefly: alpha-bungarotoxin binders on microarray, profiling panel, artefact control for SMM control protein annotation, biochemical, small-molecule microarray, Alexa647 label, 635/667 nm fluorescence (AID 1117). To be noted: alpha-BTX-A647 binding fluorescence, higher = more signal.

Sequence of Alpha-bungarotoxin (Bungarus multicinctus) (P60615 whole entry, looked up): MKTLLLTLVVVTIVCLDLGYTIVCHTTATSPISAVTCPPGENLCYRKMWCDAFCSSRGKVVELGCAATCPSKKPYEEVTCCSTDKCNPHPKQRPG
Sequence of Torsin-1A-interacting protein 1 (Homo sapiens) (Q5JTV8 whole entry, looked up): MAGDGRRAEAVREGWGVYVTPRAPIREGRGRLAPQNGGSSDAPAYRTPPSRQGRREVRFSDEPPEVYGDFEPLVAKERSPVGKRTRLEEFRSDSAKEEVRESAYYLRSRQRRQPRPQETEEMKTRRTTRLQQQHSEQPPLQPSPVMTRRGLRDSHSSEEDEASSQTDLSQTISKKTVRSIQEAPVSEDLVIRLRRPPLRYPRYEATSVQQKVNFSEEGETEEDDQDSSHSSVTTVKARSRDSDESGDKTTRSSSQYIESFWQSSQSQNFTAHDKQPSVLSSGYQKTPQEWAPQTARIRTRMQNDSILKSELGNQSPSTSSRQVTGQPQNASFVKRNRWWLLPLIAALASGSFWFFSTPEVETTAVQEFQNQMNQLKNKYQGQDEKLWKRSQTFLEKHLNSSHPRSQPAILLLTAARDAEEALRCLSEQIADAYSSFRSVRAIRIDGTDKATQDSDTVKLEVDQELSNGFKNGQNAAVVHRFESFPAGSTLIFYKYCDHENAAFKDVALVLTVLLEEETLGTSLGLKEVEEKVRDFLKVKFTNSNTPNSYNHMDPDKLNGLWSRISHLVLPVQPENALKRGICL
Sequence of Left-right determination factor 2 (Homo sapiens) (O00292 whole entry, looked up): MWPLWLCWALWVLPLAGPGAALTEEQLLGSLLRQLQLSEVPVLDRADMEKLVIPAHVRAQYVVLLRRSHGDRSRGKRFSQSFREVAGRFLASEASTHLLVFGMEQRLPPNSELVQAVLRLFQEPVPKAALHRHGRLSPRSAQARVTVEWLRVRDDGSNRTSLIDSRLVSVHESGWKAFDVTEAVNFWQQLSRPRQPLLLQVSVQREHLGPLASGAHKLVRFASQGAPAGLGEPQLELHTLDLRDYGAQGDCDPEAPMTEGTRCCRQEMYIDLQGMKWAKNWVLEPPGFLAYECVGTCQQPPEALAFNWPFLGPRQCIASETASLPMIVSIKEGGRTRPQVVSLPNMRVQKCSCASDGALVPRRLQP

As to `NCCCC[C@@H]1NC(=O)[C@H]2C[C@@H](C(=O)NCc3ccc(F)cc3)[C@@H](c3ccc(O)cc3)N2C1=O`, the composite z-score in assay [1] was 1.18; in assay [3], 0.567; in [4], 1.17; in [5], 0.428; in assay [6] it was -0.0161; in assay [7], 0.452. For the same compound, the composite z-score was -0.171 in assay [8], 2.33 in assay [9] and 1.26 in [10]. This compound also showed a z-score in [2] of -0.0038.

On to `O=C(NCCO)C1=C[C@H](Oc2ccccc2I)[C@@H](O)[C@H](NCc2ccc(F)cc2)C1`, for which the composite z-score in [1] is -0.938; in assay [3], 0.949; in assay [4], -0.815; in assay [5], -2.87; in assay [6], -0.237; in assay [7] it was -0.262. The composite z-score in assay [8] is -0.0542; in [9], 5.01; in [10], -0.89. The compound also returned a z-score in assay [2] of -3.66.

As for `Cc1ccc(F)cc1S(=O)(=O)N[C@@H]1CCN(Cc2ccc3[nH]ccc3c2)C1`, the composite z-score in assay [1] was 0.935; in assay [3], 0.292; in assay [4], -0.46; in [5], -0.754; in assay [6], -0.12; in [7], -0.0709. Moreover, the composite z-score is -0.295 in assay [8], 0.144 in assay [9] and 0.431 in [10]. In [2], the z-score is -4.03.

With `COc1cc2c(cc1O)C(c1ccc(CN3CCCC3)cc1)N(Cc1cccc(OC(F)(F)F)c1)CC2` (stereo not given), the composite z-score is 0.743 in [1]; 0.629 in [3]; -0.0262 in [4]; -0.664 in [5]; -0.203 in [6]; -0.0522 in assay [7]. Moreover, the composite z-score in assay [8] worked out at 0.0583; in assay [9] it was 0.62; in [10] it was 1.61. This compound also yielded a z-score in [2] of -3.63.

`CN(C)CCCC[C@@H]1NC(=O)[C@H]2C[C@@H](C(=O)O)[C@@H](c3cccc(OCCO)c3)N2C1=O`: the composite z-score in [1] is -0.226; in assay [3], 0.494; in [4], -0.526; in [5] it was 0.16; in [6], 0.0495; in assay [7], 0.0611. The figures for the composite z-score in assay [8], in [9] and in assay [10] were 0.25, 0.633 and 1.47, respectively. The compound further yielded a z-score in [2] of 4.23.

On to `COC(=O)[C@@]1(Cc2ccccc2)[C@@H]2[C@@H](CC(=O)[C@H]2CC(=O)C(=O)N(C)C)CN1C(=O)c1ccccc1`, for which the composite z-score in assay [1] was 0.426; in [3], -0.116; in [4] it was 0.518; in [5], 0.599; in assay [6], 0.0078; in assay [7] it was -0.0322. Further, the figures for the composite z-score in assay [8], in assay [9] and in assay [10] were 0.859, 1.38 and 0.43, respectively. Also, the z-score in assay [2] is -0.96.

`COc1cc2c(cc1O)C(C1CC1)N(Cc1ccc([N+](=O)[O-])o1)CC2` (stereo not given): the composite z-score in assay [1] is 1.29; in assay [3], -0.423; in assay [4] it was 1.82; in [5], 1.21; in assay [6], -0.0924; in assay [7], -0.291. The composite z-score is 1.73 in assay [8], 1.04 in [9] and 0.42 in assay [10]. The z-score in assay [2] was -0.498.

For `CC(C)CNC(=O)[C@@H]1c2ccccc2C(=O)N(C2Cc3ccccc3C2)[C@H]1c1ccc(CO)cc1`, the composite z-score was 1.11 in [1]; -0.325 in [3]; -0.588 in [4]; -0.616 in assay [5]; -0.101 in assay [6]; -0.185 in [7]. The composite z-score is 0.325 in assay [8], 0.691 in assay [9] and -0.205 in assay [10]. The z-score in assay [2] was -0.235.

Turning to `CN(C)C(=O)[C@]1(Cc2ccccc2CN=[N+]=[N-])N=C(c2ccc(OCCCO)cc2)O[C@@H]1c1ccccc1N=[N+]=[N-]`, the composite z-score was 1.44 in assay [1]; -0.472 in assay [3]; 1.71 in assay [4]; 0.422 in assay [5]; -0.0161 in [6]; 0.0639 in assay [7]. The figures for the composite z-score in assay [8], in [9] and in [10] were 0.526, 0.609 and 1.14, respectively. The compound also came in with a z-score in assay [2] of -1.6.

With `COCCOC(=O)N1C(=O)[C@@]2(c3cc(C#CC4=CCCCC4)ccc31)[C@H](c1ccccc1OCCO)N1[C@H](c3ccccc3)[C@H](c3ccccc3)OC(=O)[C@H]1[C@@H]2C(N)=O`, the composite z-score was 1.32 in assay [1]; 0.62 in [3]; 0.367 in assay [4]; -0.416 in assay [5]; -0.0758 in assay [6]; -0.167 in assay [7]. Also, the composite z-score in assay [8] was -0.512; in [9], 0.383; in [10], 0.161. This compound also gave a z-score in assay [2] of -3.44.

Turning to `CC(C)C[C@@H]1NC(=O)[C@@H]2C[C@H](C(=O)NCCCC[N+](C)(C)C)[C@H](c3ccc(O)cc3)N2C1=O`, the composite z-score in assay [1] is 0.39; in assay [3] it was 1.05; in [4], -0.928; in assay [5] it was -0.768; in [6], 0.0031; in assay [7], 0.199. Also, the composite z-score in assay [8] is 0.114; in [9] it was 1.24; in assay [10] it was 0.789. Besides, the z-score in [2] was -0.996.

On to `O=C1C2C=CC(C(O)c3cccs3)N(Nc3ccccc3)C2C(=O)N1c1ccccc1` (stereo not given), for which the composite z-score was 0.407 in assay [1]; 0.253 in assay [3]; 0.297 in assay [4]; -0.971 in [5]; 0.0135 in assay [6]; 0.0469 in assay [7]. Moreover, the composite z-score in [8] amounted to 0.371; in assay [9], 0.403; in assay [10], 0.38. In [2], this compound registered a z-score of -1.09.

As to `COCCOC(=O)N1C(=O)[C@@]2(c3cc(C#CCNC(N)=O)ccc31)[C@H](C(=O)NC[C@H](O)c1ccccc1)[C@H]1C(=O)O[C@H](c3ccccc3)[C@H](c3ccccc3)N1[C@@H]2c1ccc(OCCO)cc1`, the composite z-score in assay [1] is 1.11; in [3] it was 0.319; in assay [4] it was 0.565; in assay [5], 0.442; in [6] it was -0.0459; in assay [7], 0.13. Besides, the results for the composite z-score in assay [8], in assay [9] and in [10] were 1.09, 1.47 and 0.41, respectively. For the same compound, the z-score in assay [2] amounted to 0.724.

In the case of `COc1cc2c(cc1O)C(c1ccc(CN3CCCC3)cc1)N(Cc1ccc([N+](=O)[O-])o1)CC2` (stereo not given), the composite z-score in assay [1] was -1.17; in [3], 0.313; in [4] it was 0.383; in assay [5], 0.958; in [6], -0.167; in [7], -0.193. Also, the figures for the composite z-score in [8], in assay [9] and in assay [10] were 0.0692, 1.12 and 0.951, respectively. Also, the z-score in assay [2] is -1.05.

In the case of `C=C(COC)/C(=C/C[C@H](OC(=O)c1ccncc1)c1ccc(OCCO)cc1)c1cc(C(=O)OC)ccc1OC`, the composite z-score in assay [1] was 1.42; in assay [3], 0.431; in [4], 0.579; in assay [5], -0.467; in assay [6], 0.0077; in assay [7], 0.157. For the same compound, the composite z-score amounted to 0.484 in [8], 1.18 in assay [9] and 1.23 in assay [10]. The z-score in [2] is -1.66.

As to `COCCOC(=O)N1C(=O)[C@@]2(c3cc(C#CC4(O)CCCCCC4)ccc31)[C@H](c1ccccc1OCCO)N1[C@H](c3ccccc3)[C@H](c3ccccc3)OC(=O)[C@H]1[C@@H]2C(=O)N1CCCCCCC1`, the composite z-score in assay [1] worked out at 1.06; in assay [3], 0.502; in [4] it was 1.67; in assay [5], 1.46; in [6], 0.355; in assay [7], 0.661. Moreover, the composite z-score came out at 2.71 in assay [8], 3.51 in assay [9] and 1.49 in assay [10]. In assay [2], this compound came in with a z-score of -2.28.

Consider `CC(C)C[C@@H]1NC(=O)[C@@]23C(=O)N[C@@H](Cc4ccccc4)C2[C@H](C)[C@@]2(C)O[C@H]2C3/C=C/C/C=C\CNC(=O)[C@@H](CC(C)C)NC1=O` (stereo not given in full), for which the composite z-score was 0.741 in assay [1]; 0.567 in assay [3]; -0.475 in [4]; -0.674 in assay [5]; -0.101 in [6]; -0.238 in [7]. Besides, the composite z-score in assay [8] was -0.35; in assay [9], 0.403; in assay [10], 0.322. The z-score in assay [2] turned out to be 0.052.

Values taken from PubChem BioAssay.
